DT40 TDP1 CPT: qHTS for Inhibitors of human tyrosyl-DNA phosphodiesterase 1 (TDP1): qHTS in cells in presence of CPT. chicken DT40 Tdp1-/-;hTDP1 cells + 20 nM CPT, ATP luminescence, 48 h. Potency, µM (top dose mostly 46.2 µM), inactives show at the highest dose activity change, negative = growth inhibition, most hits filed as inhibitors. 12% of 420,000 active; note: potency is the fitted concentration of half-maximal effect; nearly all actives have a fitted effect of over 55% in size
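Cell growth measured by CellTiter-Glo luminescence after a minimum 48 h, 37 C compound exposure with 20 nM CPT in Tdp1-knockout DT40 cells stably expressing hTDP1, seeded 400/well; qHTS titration format.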
IL-1B inflam inh: qHTS for Inhibitors of Inflammasome Signaling: IL-1-beta AlphaLISA Primary Screen | activity change, % at 57.5 µM | THP-1 LPS/ATP IL-1B secretion, AlphaLISA, 16 h; active compounds read low | 4.7% of 360,000 active; in the data active = activity change below about -50%; inconclusive = mostly about -30% to -49%
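THP-1 cells pretreated 1 hr with compounds (up to 57.5 uM final), then stimulated with LPS (250 ng/mL final) plus ATP (1.25 mM final); secreted IL-1B measured by AlphaLISA after 16 hr, decreased signal indicating inhibition.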
HT1080NT lethal: qHTS for induction of synthetic lethality in tumor cells producing 2HG: qHTS for the HT-1080-NT fibrosarcoma cell line; 1.6% of 360,000 active; HT-1080-NT fibrosarcoma viability, CellTiter-Glo ATP luminescence, 48 h; AID 686970, 2013; Potency, µM (series often up to 46.1 µM), without a hit: top-dose activity, negative = less viability, most hits filed as cytotoxic;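 note: NT is the 2HG producing partner of a matched IDH1 knockdown line; potency is the fitted concentration of half-maximal effect; 0% = DMSO-treated cells and -100% = media-only wells without cells; nearly all actives have a fitted effect of over 55% in size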
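Compounds were tested in concentration-response format on HT-1080-NT cells for 48 hours at 37 degrees C. Cell viability came from CellTiter-Glo luminescence; curves were classified by r2, response magnitude and activity.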
TDP1 cell noCPT: qHTS for Inhibitors of human tyrosyl-DNA phosphodiesterase 1 (TDP1): qHTS in cells in absence of CPT; DT40 Tdp1-/- hTDP1 cells, no CPT, ATP luminescence, 48 h; 15% of 420,000 active; AID 686978, 2013; Potency, µM (top dose mostly 46.2 µM), for inactives: top-dose activity change, negative = growth inhibition, most hits filed as inhibitors; note: potency is the fitted concentration of half-maximal effect; nearly all actives have a fitted effect of over 55% in size
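Growth of hTDP1-complemented DT40 Tdp1-knockout cells is measured by ATP luminescence after at least 48 hr compound exposure at 37 °C, with DMSO substituting for the 20 nM CPT used in the parallel screen.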
HT1080 IDH1KD tx: qHTS for induction of synthetic lethality in tumor cells producing 2HG: qHTS for the HT-1080-IDH1KD cell line. HT-1080 IDH1 knockdown viability, ATP luminescence, 48 h. Potency, µM (top dose mostly 46.1 µM), without a hit: top-dose activity, negative = toxicity, most hits filed as cytotoxic. 2% of 360,000 active;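 note: potency is the fitted concentration of half-maximal effect; 0% = DMSO wells and -100% = cell-free medium wells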
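After a 2 h attachment period, IDH1KD HT-1080 cells took pin-transferred compound for 48 h at 37 °C; ATP-based luminescence after 10 min room-temperature reagent incubation reported viability.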
The depositor's hits bear a star; u = inconclusive; x = no result given; [ ] = remark or other dose. A selection: hits, their analogues and other compounds. The true share with any hit is near 19%. Unless noted, calls come from the whole dose curve; as a rule, active = well fitted curve in the direction sought with a large enough effect; inconclusive = small, poorly fitted or top-dose-only effect, or another doubt; inactive = no such curve, though single readings can be large; an effect the other way counts as inactive or inconclusive. Unless noted, % is set by controls: 0 for no effect and ±100 for the full control effect.

SMILES	DT40 TDP1 CPT	IL-1B inflam inh	HT1080NT lethal	TDP1 cell noCPT	HT1080 IDH1KD tx
Cc1ccc(S(=O)(=O)NCC(=O)OCC(=O)N(CCC#N)c2ccccc2)cc1	5%	18	12%	-6%	26%
COc1ccc(-c2csc(N3CCN(C(=O)c4ccco4)CC3)n2)cc1	u	u	-2%	u	-11%
Cc1ccc(C)c(NC(=O)CN2C(=O)CC(C)S(=O)(=O)c3ccccc32)c1 (stereo not drawn)	5%	59	17%	26%	8%
O=C(Nc1ccc(Cc2ccc(NC(=O)Nc3cccnc3)cc2)cc1)Nc1cccnc1	-16%	-25	28%	-13%	15%
CCC(Sc1nc2ccccc2c2nc(-c3ccccc3)nn12)C(=O)Nc1cccc(OC)c1 (stereo not drawn)	u	x	x	18µM*	x
CCCCNC(=O)CC1N=C2c3ccccc3N=C(SCC(=O)Nc3ccccc3C)N2C1=O (stereo not drawn)	0%	-4	-13%	u	-5%
Cc1ccc(OCCn2cnc(Cl)c2Cl)cc1	6%	3	-7%	-4%	-15%
Cc1ccc(CN2CCCn3nc(C(=O)NCCC(C)C)cc3C2=O)cc1	-19%	x	x	-23%	x
COc1cc(CNc2ccc3[nH]c(=O)[nH]c3c2)cc(Br)c1OCC(=O)NC(C)(C)C	u	-68*	u	u	u
Cc1cc(C(=O)COC(=O)c2ccc(NC(=O)CC#N)cc2)c(C)n1CC(F)(F)F	-5%	-8	-2%	-28%	0%
Cc1ccc(C)c2[nH]c(=O)c(CCNC(=O)CCc3ccccc3)cc12	7%	-12	18%	-13%	14%
COCCN1Cc2cccc(C(=O)Nc3ccc(-c4nc5ccccc5[nH]4)cc3)c2C1=O	-23%	-17	10%	-26%	-1%
COc1cccc2c1C(=N)c1c(O)c3c(c(O)c1C2=O)CC(O)(C(C)=O)CC3OC1CC(N)C(O)C(C)O1 (stereo not drawn)	0.16µM*	-102*	21µM*	0.18µM*	21µM*
CN(C)c1ccc(C(C(=O)NCc2ccccc2)N(Cc2ccco2)C(=O)c2snc(C(N)=O)c2N)cc1 (stereo not drawn)	15µM*	-72*	-27%	8.2µM*	u
CC(NC(=O)c1cc([N+](=O)[O-])cc([N+](=O)[O-])c1)C1CC2CCC1C2 (stereo not drawn)	-23%	36	-1%	u	-18%
CCOc1ccc(CCN2C(=O)C(=O)N([C@@H](CC(C)C)CN3CCC[C@H]3CN3C(=O)C(=O)NC[C@@H]3Cc3ccc(O)cc3)C[C@@H]2CC(C)C)cc1	u	-54*	u	u	u
Cc1ccc(-c2nc(C=Nc3ccc(O)cc3)c(O)o2)cc1	7.3µM*	-86*	u	10µM*	u
COc1ccc(Cl)cc1NC(=O)Cn1c(=O)n(Cc2ccco2)c(=O)c2cccnc21	u	x	x	16µM*	x
CNc1sc(C(=O)c2ccc(F)cc2)c(N)c1-c1nc2ccccc2s1	5.2µM*	10	11µM*	7.3µM*	6.3µM*
Cc1ccc(-n2nc(C)c3c(C)c(CCC(=O)NCc4ccccc4Cl)c(C)nc32)cc1C	-4%	x	x	u	x
CC1(C(=O)NS(=O)(=O)c2ccccc2C(F)(F)F)CCN1C(=O)CCC1CCCC1 (stereo not drawn)	0%	12	-1%	1%	8%
O=C(NCc1cccnc1)C1CC2c3ccccc3C1c1ccccc12 (stereo not drawn)	-9%	16	-2%	3%	0%
O=S(=O)(Cc1ccccc1)NC1c2ccccc2Oc2ccccc21	15µM*	-17	2%	21µM*	-2%
Cc1ccc(S(=O)(=O)N(C)C)cc1NC(=O)COc1ccccc1C(=O)Nc1ccccc1	13µM*	-13	1%	9.2µM*	2%
Cc1nnc(SCCCn2c(N3CCN(c4ccccc4)CC3)nc3c2c(=O)[nH]c(=O)n3C)s1	u	-29	0%	u	0%
SMILES	DT40 TDP1 CPT	IL-1B inflam inh	HT1080NT lethal	TDP1 cell noCPT	HT1080 IDH1KD tx
CC(=O)NS(=O)(=O)c1ccc(NC(=O)CSc2ccc(C)cc2)cc1	-16%	11	8%	5%	22%
Cn1c(SCC(=O)NNC(=O)c2ccc(Cl)cc2)nnc1-c1cccnc1	8%	-8	5%	-3%	1%
COc1ccccc1C(=O)Nc1c(-c2ccccc2)nc2ccccn12	23µM*	-9	-4%	u	1%
Cn1cccc1/C=N/N1CCN(Cc2cccc3ccccc23)CC1	u	u	-25%	13µM*	-1%
CC(=O)Nc1nnc(C)s1	1%	9	19%	0%	5%
CCOc1ccc(-c2cnc3cccnn23)cc1	-30%	9	u	-21%	25%
CCOC(=O)c1cccc(NC(=O)CN2C(=O)C3C4C=CC(C4)C3C2=O)c1 (stereo not drawn)	2%	-95*	8%	-5%	-6%
COc1ccccc1NC(=O)CSc1nc2c(oc3ccccc32)c(=O)n1-c1ccc(C)cc1	18µM*	x	x	8.2µM*	x
CN(C)S(=O)(=O)c1ccc(C(=O)OCn2nnc3ccccc3c2=O)cc1	-23%	-9	4%	u	9%
CCOc1ccc(NC(=O)CN2C(=O)C3(SCC(=O)N3c3ccc(F)cc3)c3ccccc32)cc1 (stereo not drawn)	23µM*	x	x	u	x
O=C(CNC(=O)c1ccc(Br)o1)NCC(=O)OCc1ccccc1	9%	5	-3%	-20%	-5%
CC1=C(c2ccc(C(C)C)cc2)S(=O)(=O)N=C1N1CCC(C(=O)NCCc2ccco2)CC1	23µM*	x	x	u	x
NC(=O)N/N=C/c1ccc(-c2ccc([N+](=O)[O-])cc2)o1	13%	-20	13%	u	9%
CCCCN(C(C)=O)c1ccc2c(c1)C1CC2CCN1C(=O)OCc1ccccc1 (stereo not drawn)	2.1µM*	6	-14%	3.7µM*	-24%
O=Cc1ccc(O)c(O)c1	-1%	-57*	-21%	-7%	-22%
Cc1ccc([N+](=O)[O-])cc1-c1ccc(/C=N/NC(=O)CN2CCOCC2)o1	-27%	u	-3%	u	-6%
Cn1c(=O)c(NC2CCCCC2)c2c3c(cccc31)C(=O)c1ccccc1-2	u	-66*	5%	u	12%
O=C(CCc1ccc(S(=O)(=O)N2CCOCC2)cc1)OCC(=O)c1ccccc1	8%	6	7%	-1%	9%
Cc1ccc(C(=O)c2cc([N+](=O)[O-])ccc2N2CCOCC2)c(C)c1	0.82µM*	21	u	0.92µM*	u
CN1CCN(c2ccc(NC(=O)c3cc(S(N)(=O)=O)ccc3N3CCOCC3)cc2)CC1	10%	-2	2%	3%	-1%
CN(C(=O)COC(=O)c1ccc(=O)n(Cc2ccccc2)n1)c1ccccc1	15µM*	13	14%	18µM*	5%

Screening data (PubChem)
